Several values for one entry are separate records, joined by “and”; a condition that tells them apart may be missing. Equal entries are not always repeated. Inconclusive results are not listed. Activity calls are given as the source filed them. Unless noted, the call rests on the fitted dose curve; in most records, active means well fitted curve in the direction sought with a large enough effect; inconclusive means small, poorly fitted or top-dose-only effect, or another doubt; inactive means no such curve, though single readings can be large; an effect the other way counts as inactive or inconclusive.
Legend:
[1] = qHTS for Activators of Parkin Expression: LOPAC Validation Assay (NLuc Reporter) (AID 720572); conditions: Parkin promoter NanoLuc reporter cells, luminescence; series mostly up to 46.1 µM
Summary of the method: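 NLuc signal, read 10 min after reagent and following a prior FLuc read, is normalized to DMSO (0) and positive controls (100%). Cells: neuronal Parkin-promoter coincidence reporter line; compounds tested 7-point, 24 h, 37 C, 5% CO2.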

[2] = qHTS for Activators of Parkin Expression: LOPAC Validation Assay (FLuc Reporter) (AID 720573); conditions: Cell line, PRKN promoter firefly luciferase reporter; series mostly up to 46.1 µM
Summary of the method: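 A neuronal cell line harbouring FLuc and NLuc reporters behind the Parkin promoter was exposed to compounds for 24 h. Firefly luciferase signal, measured after 10 min with detection reagent, was scaled to DMSO and positive-control wells.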

[3] = biological target: T1, Hexokinase-4 (Homo sapiens) + Glucokinase regulatory protein (Homo sapiens) (UniProt P35557+Q14397); test: qHTS assay for inhibitors of recombinant human GCK-GKRP interaction: Diaphorase-coupled assay (AID 743205); conditions: G6PDH/diaphorase resorufin fluorescence; series mostly up to 57.5 µM
T1 sequence (P35557 whole entry, looked up): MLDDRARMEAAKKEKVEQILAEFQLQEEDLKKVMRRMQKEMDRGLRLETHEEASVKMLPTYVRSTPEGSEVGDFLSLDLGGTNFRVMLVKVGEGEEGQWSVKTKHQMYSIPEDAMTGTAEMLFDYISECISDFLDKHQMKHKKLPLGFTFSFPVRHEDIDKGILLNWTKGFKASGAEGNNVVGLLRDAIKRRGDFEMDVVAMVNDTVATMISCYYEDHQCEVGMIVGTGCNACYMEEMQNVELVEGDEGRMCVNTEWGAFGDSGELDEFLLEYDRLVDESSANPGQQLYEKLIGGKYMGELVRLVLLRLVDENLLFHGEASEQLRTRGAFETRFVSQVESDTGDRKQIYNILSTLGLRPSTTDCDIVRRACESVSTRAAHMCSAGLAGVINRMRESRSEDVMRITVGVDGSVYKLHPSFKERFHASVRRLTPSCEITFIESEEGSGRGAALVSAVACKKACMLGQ
T1 sequence (Q14397 whole entry, looked up): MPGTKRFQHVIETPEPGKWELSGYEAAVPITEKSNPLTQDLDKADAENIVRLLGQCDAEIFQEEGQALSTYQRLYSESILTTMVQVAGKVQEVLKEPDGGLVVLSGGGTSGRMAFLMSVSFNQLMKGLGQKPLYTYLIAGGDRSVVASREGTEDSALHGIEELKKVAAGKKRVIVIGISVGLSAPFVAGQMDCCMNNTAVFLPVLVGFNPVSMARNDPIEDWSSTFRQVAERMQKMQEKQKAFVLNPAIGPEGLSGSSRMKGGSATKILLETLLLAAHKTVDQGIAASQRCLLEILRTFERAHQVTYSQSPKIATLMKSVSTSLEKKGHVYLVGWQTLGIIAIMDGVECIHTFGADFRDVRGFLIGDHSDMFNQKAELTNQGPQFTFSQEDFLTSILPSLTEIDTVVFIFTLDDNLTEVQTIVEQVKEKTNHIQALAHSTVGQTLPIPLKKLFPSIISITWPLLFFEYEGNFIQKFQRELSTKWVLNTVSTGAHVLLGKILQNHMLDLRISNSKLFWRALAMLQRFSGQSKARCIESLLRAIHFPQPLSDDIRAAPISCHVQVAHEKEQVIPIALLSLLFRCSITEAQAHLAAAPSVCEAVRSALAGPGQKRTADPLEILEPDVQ
Summary of the method: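 Inhibitors of the GCK–GKRP complex relieve GKRP suppression of GCK, detected through a G6PDH–diaphorase cascade reducing resazurin. Human GST-GCK and FLAG-GKRP are used at 10 nM with 5 mM glucose and 0.4 mM ATP.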

[4] = biological target: T1, Hexokinase-4 (Homo sapiens) + Glucokinase regulatory protein (Homo sapiens); test: qHTS assay for inhibitors of recombinant human GCK-GKRP interaction: ADP-Glo assay (AID 743206); conditions: ADP-Glo luminescence, 60 min; series mostly up to 76.9 µM;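 further: plate controls were DMSO plus enzyme for no effect and no enzyme for full effect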
Summary of the method: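 Pin-transferred compounds meet a 15 nM GST-GCK/15 nM FLAG-GKRP/2 uM S6P mix (dispense concentrations). ATP is then added to 0.4 mM final with 5 mM glucose, and the reaction runs 60 min at room temperature. ADP is quantified luminescently.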

[5] = biological target: T1, Hexokinase-4 (Homo sapiens) + Glucokinase regulatory protein (Homo sapiens); test: qHTS assay for inhibitors of recombinant human GCK-GKRP interaction: HTRF assay (AID 743207); conditions: recombinant GCK-GKRP HTRF binding, 60 min, with sorbitol-6-phosphate; series mostly up to 57.5 µM;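 further: 0% = DMSO with GCK present and -100% = DMSO wells lacking GCK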
Summary of the method: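 Steps: dispense GCK–GKRP complex (5 nM each, GST- and FLAG-tagged) with 2 uM S6P; pin in compounds; add XL665/Eu-cryptate-labelled antibodies; incubate 60 min at room temperature; read time-resolved FRET at 665 and 615 nm.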

[6] = qHTS assay for measurement of the activity of small molecule inhibitors on Zika virus induced Caspase-3 activity in human astrocytoma cells (AID 1224859); conditions: SNB-19 ZIKV-induced caspase-3/7, luminescence, 6 h; series mostly up to 45.7 µM;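 further: plate controls were ZIKV-infected untreated cells for no effect and uninfected cells for full effect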
Summary of the method: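 Compound added 1 h pre-infection; ZIKV 2 FFU/cell on SNB-19 cells, 6 h, 37 C/5% CO2. Caspase-Glo 3/7 luminescence; values as % inhibition of ZIKV-induced caspase activity.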

[7] = qHTS Assay for Identifying Gametocytocidal Compounds (AID 743244);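 further: on the % scale 0 is the no-effect control and ±100 the full control effect; actives lower the fluorescent signal which means gametocytes are killed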; conditions: P. falciparum 3D7 stage III-V gametocytes, alamarBlue, 72 h; max response: active compounds read low
Summary of the method: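 Stage III–V gametocytes of P. falciparum 3D7 were seeded at 20,000 cells/well onto pre-dispensed compounds. After 72 h, 37 °C, 5% CO2, alamarBlue was added for another 24 h.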

[8] = qHTS assay for small molecule agonists of the antioxidant response element (ARE) signaling pathway measured by Nrf2-dependant transcriptional activity (AID 720636; active means well fitted curve in the direction sought with a large enough effect in the repeat runs; an effect the other way counts as inactive or inconclusive; further: % of control where 0% means no effect); conditions: ARE-luc HepG2, Nrf2 luciferase reporter, 16 h; series mostly up to 92.4 µM
Summary of the method: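 Quantitative HTS format in HepG2 cells stably expressing an ARE-luciferase reporter; 16 hr compound treatment at 37 C, luciferase signal detected with ONE-Glo.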

[9] = qHTS assay for small molecule antagonists of the retinoid-related orphan receptor gamma (ROR-gamma) signaling pathway - cell viability counter screen (AID 720652; active means well fitted curve in the direction sought with a large enough effect in the repeat runs; an effect the other way counts as inactive or inconclusive;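 further: CHO reporter cells with doxycycline-induced ROR-gamma expression; compound exposure lasted 16 hr before ATP read; on the % scale 0 is the no-effect control and ±100 the full control effect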); conditions: RORgamma reporter cell line viability counter screen; series mostly up to 92.2 µM
Summary of the method: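 Cytotoxicity counter screen: intracellular ATP (CellTiter-Glo luminescence) measured in the doxycycline-induced CHO RORE-luciferase reporter line after 16 hr compound exposure at 37 C, 5% CO2.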

[10] = qHTS assay for small molecule agonists of the antioxidant response element (ARE) signaling pathway measured by Nrf2-dependant transcriptional activity - cell viability counter screen (AID 720653; active means well fitted curve in the direction sought with a large enough effect in the repeat runs; an effect the other way counts as inactive or inconclusive; further: on the % scale 0 is the no-effect control and ±100 the full control effect); conditions: ARE-bla HepG2 viability, CellTiter-Glo ATP luminescence, 16 h; max response: active compounds read low
Summary of the method: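 ARE-bla HepG2 cells treated with compounds for 16 h at 37C; this counter screen measures viability as intracellular ATP by CellTiter-Glo luminescence after 30 min at room temperature.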

[11] = qHTS assay for cell viability of HEK293 cells (AID 743288); conditions: ATP luminescence (CellTiter-Glo), 18 h; max response: active compounds read low; further: on the % scale 0 is the no-effect control and ±100 the full control effect; nearly all actives have a fitted effect of over 50% in size
Summary of the method: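 Quantitative high-throughput screen: compounds were pinned onto parental HEK293 cells (2,000 per well) after a minimum 5 h settling at 37 C, incubated 18 h at 37 C, and intracellular ATP measured by luciferase luminescence.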

[12] = qHTS assay for cell viability of the p53RE-bla HCT-116 cell line (AID 743292); conditions: p53RE-bla HCT-116 viability, ATP luminescence, 16 h; series mostly up to 95 µM; further: on the % scale 0 is the no-effect control and ±100 the full control effect; nearly all actives have a fitted effect of over 55% in size
Summary of the method: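 Viability of compound-treated p53RE-bla HCT-116 cells is taken from ATP-dependent luciferase luminescence. Treatment lasts 16 h at 37 C after a 5 h settling period; detection follows 30 min at room temperature.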

CN=c1nc(-c2ccccc2)n(-c2ccccc2)s1
inactive: Potency [1] | Potency [2] | outcome [3] | Potency [4] | Potency [5] | Potency [6]

N=C(N)SCCc1ccc(CCSC(=N)N)cc1
inactive: Potency [1] | Potency [2] | outcome [3] | Potency [4] | Potency [5] | Potency [6]

N.N.O=C(O)C1(C(=O)O)CCC1.[Pt]
inactive: Potency [1] | Potency [2] | outcome [3] | Potency [4] | Potency [5] | max response [7] -4.37% | Potency [6]

CC(C)CC(NP(=O)(O)O[C@@H]1O[C@@H](C)[C@H](O)[C@@H](O)[C@H]1O)C(=O)NC(Cc1c[nH]c2ccccc12)C(=O)O (stereo not given in full)
inactive: Potency [1] | Potency [2] | outcome [3] | Potency [4] | max response [7] 18.7% | Potency [6]

C[C@@H](NC(=O)/C(C#N)=C/c1ccc(O)c(O)c1)c1ccccc1
inactive: Potency [1] | Potency [2] | Potency [4] | Potency [5] | Potency [6]

N#C/C(=C\c1ccc(O)c(O)c1)C(=O)NCc1ccccc1
inactive: Potency [1] | Potency [2] | outcome [3] | Potency [4] | max response [7] 12.2% | Potency [6]

c1ccc2sc(SSc3nc4ccccc4s3)nc2c1
inactive: Potency [8] | Potency [9] | max response [10] -3.31% and 10.5% | max response [7] 10.7% | max response [11] -16% and 1.48% | Potency [12] | Potency [6]

Nc1ncnc2c1ncn2[C@@H]1O[C@H](COP(=O)(O)CP(=O)(O)OP(=O)(O)O)[C@@H](O)[C@H]1O
inactive: Potency [1] | Potency [2] | outcome [3] | Potency [4] | max response [7] 13.9% | Potency [6]

CN(C)CCCO[C@@H]1[C@H]2OC(C)(C)O[C@H]2O[C@@H]1[C@H](O)CO
inactive: Potency [1] | Potency [2] | outcome [3] | Potency [4] | max response [7] 19.5% | Potency [6]
